This note sets out measurements from PubChem BioAssay (EPA / NIEHS).

Activity calls are given as the source filed them. How the source made its calls: active means hit-call score of the fitted dose curve at least 0.9, where 1 is the maximum; inactive means score below 0.9.

Read-out in test [1]: TIMP metallopeptidase inhibitor 1 (TIMP1), TIMP1 (gene 7076)
Put plainly: BSK_hDFCGF_TIMP1: BioMAP Diversity Plus: hDFCGF Assay for TIMP metallopeptidase inhibitor 1 (TIMP1) Biomarker Activity (AID 2283062). Particulars: primary human foreskin fibroblasts; actives raise or lower the signal. A digest of the protocol:
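TIMP-1 measured by ELISA 24 h after chemical dosing of primary human skin fibroblasts, with gain or loss fitted relative to DMSO. Parallel SRB staining (560 nm) monitored overt cytotoxicity.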

Read-out in test [2]: Monokine induced gamma interferon (MIG), CXCL9 (gene 4283)
Kind of test: BSK_hDFCGF_MIG: BioMAP Diversity Plus: hDFCGF Assay for Monokine induced gamma interferon (MIG) Biomarker Activity (AID 2283063). The conditions noted are these: primary human foreskin fibroblasts; actives raise or lower the signal. The method, boiled down: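 Human primary foreskin fibroblasts in the hDFCGF system, exposed to test chemical for 24 h; MIG measured by ELISA. Bidirectional curve fitting against DMSO negative control as activity baseline.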

Read-out in test [3]: Intercellular Adhesion Molecule 1 (ICAM1), ICAM1 (gene 3383)
Kind of test: BSK_KF3CT_ICAM1: BioMAP Diversity Plus: KF3CT Assay for Intercellular Adhesion Molecule 1 (ICAM1) Biomarker Activity (AID 2283067). The conditions noted are these: primary human keratinocytes with fibroblasts; actives raise or lower the signal. The method, boiled down: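 Cell-surface ICAM-1 was measured by ELISA 24 h after dosing primary human skin keratinocytes co-cultured with fibroblasts. Parallel SRB staining tracked overt cytotoxicity. Gain or loss of signal was fitted relative to DMSO.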

Read-out in test [4]: Interferon-gamma inducible Protein 10 (IP10), CXCL10 (gene 3627)
Put plainly: BSK_KF3CT_IP10: BioMAP Diversity Plus: KF3CT Assay for Interferon-gamma inducible Protein 10 (IP10) Biomarker Activity (AID 2283068). The conditions noted are these: primary human keratinocytes with fibroblasts; actives raise or lower the signal. The method, boiled down:
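Signal is secreted/surface IP-10 by ELISA in a human primary skin co-culture of keratinocytes and foreskin fibroblasts, taken 24 h post-dosing; DMSO served as negative control.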

Test [5] can be described thus: BSK_KF3CT_SRB: Viability Assessment in the BioMAP Diversity Plus: KF3CT Assay (AID 2283069).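 Further: total protein by sulforhodamine B staining as a cytotoxicity measure; read 24 h after compound addition.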 Particulars: primary human keratinocytes with fibroblasts. A digest of the protocol:
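Human primary keratinocyte plus foreskin fibroblast co-culture exposed to chemicals for 24 h. Total protein measured by 0.1% sulforhodamine B staining after 10% TCA fixation, read at 560 nm; bidirectional fitting versus DMSO baseline.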

Read-out in test [6]: Interleukin-1 alpha (IL1a), IL1A (gene 3552)
Kind of test: BSK_KF3CT_IL1a: BioMAP Diversity Plus: KF3CT Assay for Interleukin-1 alpha (IL1a) Biomarker Activity (AID 2283070). The conditions noted are these: primary human keratinocytes with fibroblasts; actives raise or lower the signal. A digest of the protocol: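 Human keratinocyte plus foreskin fibroblast primary co-culture, sampled 24 h after chemical dosing. IL-1a measured by ELISA; responses fitted bidirectionally against DMSO baseline (negative control), so gain or loss of signal both count.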

Read-out in test [7]: TIMP metallopeptidase inhibitor 2 (TIMP2), TIMP2 (gene 7077)
Kind of test: BSK_KF3CT_TIMP2: BioMAP Diversity Plus: KF3CT Assay for TIMP metallopeptidase inhibitor 2 (TIMP2) Biomarker Activity (AID 2283071). Particulars: primary human keratinocytes with fibroblasts; actives raise or lower the signal. A digest of the protocol: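 Co-culture of human primary keratinocytes and foreskin fibroblasts, measured 24 h after chemical dosing. TIMP-2 quantified by ELISA and fitted in both directions relative to DMSO. Cytotoxicity checked in parallel cultures by SRB total-protein staining.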

Read-out in test [8]: Transforming growth factor beta 1 (TGFb1), TGFB1 (gene 7040)
Kind of test: BSK_KF3CT_TGFb1: BioMAP Diversity Plus: KF3CT Assay for Transforming growth factor beta 1 (TGFb1) Biomarker Activity (AID 2283072). The conditions noted are these: primary human keratinocytes with fibroblasts; actives raise or lower the signal. A digest of the protocol:
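Human keratinocyte/foreskin fibroblast co-culture; TGF-b1 measured by ELISA 24 h after dosing, fitted bidirectionally versus DMSO. Cytotoxicity checked in parallel cultures by total protein (SRB staining, 560 nm).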

Read-out in test [9]: C-C motif chemokine 2 (Homo sapiens) (UniProt P13500)
Put plainly: BSK_KF3CT_MCP1: BioMAP Diversity Plus: KF3CT Assay for Monocyte Chemoattractant Protein 1 (MCP1/CCL2) Biomarker Activity (AID 2283073). The conditions noted are these: primary human keratinocytes with fibroblasts; actives raise or lower the signal. The method, boiled down:
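ELISA read-out of MCP-1, 24 h post-dose, in primary human skin keratinocytes co-cultured with fibroblasts. Parallel SRB staining monitors cytotoxicity; changes fitted both directions relative to DMSO.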

Read-out in test [10]: Matrix Metallopeptidase 9 (MMP9), MMP9 (gene 4318)
Kind of test: BSK_KF3CT_MMP9: BioMAP Diversity Plus: KF3CT Assay for Matrix Metallopeptidase 9 (MMP9) Biomarker Activity (AID 2283074).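 On AC50: MMP9 protein level quantified by ELISA in the co-culture.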 The conditions noted are these: primary human keratinocytes with fibroblasts; actives raise or lower the signal. A digest of the protocol:
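Keratinocyte plus foreskin fibroblast human primary skin co-culture was dosed with chemical and MMP-9 was quantified by ELISA 24 h later. Bidirectional curve fitting used DMSO as negative control and activity baseline.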

Read-out in test [11]: urokinase plasminogen activator (uPA), PLAU (gene 5328)
Put plainly: BSK_KF3CT_uPA: BioMAP Diversity Plus: KF3CT Assay for urokinase plasminogen activator (uPA) Biomarker Activity (AID 2283075). Particulars: primary human keratinocytes with fibroblasts; actives raise or lower the signal. A digest of the protocol:
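Human keratinocyte plus foreskin fibroblast primary co-culture exposed to chemical for 24 h. uPA levels were quantified by ELISA, and activity was fitted bidirectionally against a DMSO negative-control baseline.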

Read-out in another test: CD40, CD40 (gene 958)
Put plainly: BSK_LPS_CD40: BioMAP Diversity Plus: LPS Assay for CD40 Biomarker Activity (AID 2283076). Particulars: primary human HUVEC with PBMC; actives raise or lower the signal. The method, boiled down:
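In the LPS system of human endothelial cells with peripheral blood mononuclear cells, CD40 levels were read by ELISA 24 h post-treatment. Signal changes in either direction were fitted against the DMSO baseline, with parallel SRB protein staining.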

Read-out in test [12]: E-selectin (Homo sapiens) (UniProt P16581)
Kind of test: BSK_LPS_Eselectin: BioMAP Diversity Plus: LPS Assay for Eselectin Biomarker Activity (AID 2283077). The conditions noted are these: primary human HUVEC with PBMC; actives raise or lower the signal. The method, boiled down: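 E-selectin ELISA on LPS-stimulated endothelial cell/PBMC co-cultures, read 24 h post-treatment; gains and losses fitted against DMSO. Parallel SRB staining (0.1% SRB after 10% TCA fixation, 560 nm) flags overt cytotoxicity.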

Read-out in test [13]: Interleukin-8 (IL8), CXCL8 (gene 3576)
Put plainly: BSK_LPS_IL8: BioMAP Diversity Plus: LPS Assay for Interleukin-8 (IL8) Biomarker Activity (AID 2283078). The conditions noted are these: primary human HUVEC with PBMC; actives raise or lower the signal. A digest of the protocol: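 ELISA read-out of IL-8 after 24 h chemical treatment of LPS-activated endothelial/PBMC human primary co-cultures. Changes either up or down relative to DMSO; overt cytotoxicity checked by sulforhodamine B staining in parallel wells.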

Test [14] is described as follows: BSK_LPS_SRB: Viability Assessment in the BioMAP Diversity Plus: LPS Assay (AID 2283079).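 Further: total protein by sulforhodamine B absorbance as a cytotoxicity measure; measured one day after compound addition.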 Particulars: primary human HUVEC with PBMC. The method, boiled down: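 SRB viability endpoint: cells fixed with 10% TCA, stained with 0.1% SRB, read at 560 nm, 24 h post-dose. HUVEC/PBMC co-culture; signal change in either direction scored relative to DMSO.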
Read-out in test [15]: Interleukin-1 alpha (IL1a), IL1A (gene 3552)
Put plainly: BSK_LPS_IL1a: BioMAP Diversity Plus: LPS Assay for Interleukin-1 alpha (IL1a) Biomarker Activity (AID 2283080). Particulars: primary human HUVEC with PBMC; actives raise or lower the signal. A digest of the protocol: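 Readout is IL-1a level by ELISA, 24 h post-dose, fitted as gain or loss relative to DMSO. System: LPS-activated human primary co-culture of vascular endothelium and peripheral blood mononuclear cells, with parallel SRB total-protein cytotoxicity.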

Read-out in test [16]: Monocyte Chemoattractant Protein-1 (MCP1), CCL2 (gene 6347)
Put plainly: BSK_LPS_MCP1: BioMAP Diversity Plus: LPS Assay for Monocyte Chemoattractant Protein-1 (MCP1) Biomarker Activity (AID 2283081).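 On AC50: secreted MCP-1 protein quantified by ELISA in culture supernatant.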 Particulars: primary human HUVEC with PBMC; actives raise or lower the signal. The method, boiled down: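 Secreted MCP-1 read by ELISA at 24 h post-dosing in an LPS-activated co-culture of endothelial cells with peripheral blood mononuclear cells. Fits run in both directions, DMSO as baseline; parallel SRB staining tracks overt cytotoxicity.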

Read-out in test [17]: Plasminogen activator inhibitor-1 (PAI1), SERPINE1 (gene 5054)
Kind of test: BSK_hDFCGF_PAI1: BioMAP Diversity Plus: hDFCGF Assay for Plasminogen activator inhibitor-1 (PAI1) Biomarker Activity (AID 2283066). The conditions noted are these: primary human foreskin fibroblasts; actives raise or lower the signal. The method, boiled down:
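Human foreskin fibroblast primary cells, 24 h chemical exposure; PAI-1 measured by ELISA. Bidirectional fitting relative to DMSO; parallel cultures stained with SRB for total protein to flag overt cytotoxicity.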

E-selectin (Homo sapiens), sequence (P16581 whole entry, looked up): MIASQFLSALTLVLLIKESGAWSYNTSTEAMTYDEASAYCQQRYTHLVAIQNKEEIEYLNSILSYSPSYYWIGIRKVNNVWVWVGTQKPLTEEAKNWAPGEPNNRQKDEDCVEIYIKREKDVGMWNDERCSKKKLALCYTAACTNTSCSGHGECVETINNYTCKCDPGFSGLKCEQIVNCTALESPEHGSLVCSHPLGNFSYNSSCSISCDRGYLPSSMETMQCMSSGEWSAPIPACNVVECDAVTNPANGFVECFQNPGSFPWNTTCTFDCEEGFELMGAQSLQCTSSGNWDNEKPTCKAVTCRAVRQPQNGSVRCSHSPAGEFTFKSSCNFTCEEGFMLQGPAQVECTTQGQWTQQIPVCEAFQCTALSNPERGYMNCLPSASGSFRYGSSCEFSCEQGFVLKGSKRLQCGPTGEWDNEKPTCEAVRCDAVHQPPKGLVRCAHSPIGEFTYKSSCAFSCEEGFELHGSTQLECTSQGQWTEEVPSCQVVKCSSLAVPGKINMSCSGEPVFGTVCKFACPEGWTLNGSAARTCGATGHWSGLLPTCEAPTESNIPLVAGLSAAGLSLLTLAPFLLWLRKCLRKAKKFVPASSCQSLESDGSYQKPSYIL

For `Clc1ccc(C(c2ccc(Cl)cc2)C(Cl)(Cl)Cl)cc1`, the AC50 (commonly the midpoint of the concentration-response curve, whichever way the signal moves) in test [1] was 13 µM (active); in [2], 15.8 µM (active); in [3], 27.7 µM (active); in [4], 16.3 µM (active); in test [5], 18.7 µM (active); in [6], 25.1 µM (active). In addition, the AC50 is 11.7 µM (active) in [7]; 14.8 µM (active) in test [8]; 12.7 µM (active) in test [9]; 11 µM (active) in test [10]; 20.1 µM (active) in test [11]; 20 µM (active) with CD40, CD40 (gene 958). The AC50 in test [12] was 31.7 µM (active); in test [13] it was 27.4 µM (active); in test [14], 28.9 µM (active); in test [15], 14.6 µM (active); in [16], 33.1 µM (active).
For `CS(=O)(=O)NC(=O)c1cc(Oc2ccc(C(F)(F)F)cc2Cl)ccc1[N+](=O)[O-]`, the outcome in test [1], in test [2], in [17], in test [3], in [4] and in test [5] was inactive. The result in test [6], in [7], in test [8], in [9], in [10] and in test [11] was inactive. Also, the outcome with CD40, CD40 (gene 958) is “inactive”; in test [12] it was “inactive”; in [13] it was “inactive”; in test [14], “inactive”; in test [15], “inactive”; in test [16], “inactive”.
Regarding `CCN(CC)N=O`, the outcome in [1], in test [2], in test [3], in test [4], in test [5] and in test [6] was inactive. Further, the outcome in test [7] was “inactive”; in [8], “inactive”; in [9] it was “inactive”; in test [10], “inactive”; in test [11], “inactive”; with CD40, CD40 (gene 958), “inactive”. In addition, the outcome in [12], in [13], in test [14], in test [15] and in [16] was inactive.
`[O-][Cl+]O`: the result in test [1], in [2], in [3], in test [4], in [5] and in test [6] was inactive. Moreover, the outcome in test [7] was “inactive”; in [8], “inactive”; in test [10], “inactive”; in test [11] it was “inactive”; in the test with CD40, CD40 (gene 958), “inactive”; in test [12] it was “inactive”. Also, the outcome in test [13], in test [14], in test [15] and in [16] was inactive.
